Assay [1] can be described thus: NCI Yeast Anticancer Drug Screen. Data for the rad50 strain (AID 155).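 Note: 0% = growth of vehicle-only cultures of the same strain.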 The note with it: S. cerevisiae rad50 strain growth inhibition, stronger effect = higher value. Put shortly:
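Genetically altered yeast (DNA repair pathway); compound treatment; growth inhibition vs vehicle ctrl.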

The nature of assay [2]: NCI Yeast Anticancer Drug Screen. Data for the mec2-1 strain (AID 157). The note with it: S. cerevisiae mec2-1 strain, stronger effect = higher value. Put shortly: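 Using mec2-1 yeast: add compound, measure growth, express inhibition versus vehicle-treated cultures.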
The nature of assay [3]: NCI Yeast Anticancer Drug Screen. Data for the sgs1 mgt1 strain (AID 161).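 Note: 0% = growth of cultures given vehicle only.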 The note with it: S. cerevisiae sgs1 mgt1 strain, stronger effect = higher value. Put shortly: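 Yeast cells carrying a defined DNA-repair defect were exposed to test compounds. Growth inhibition was measured relative to vehicle-treated controls.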
Assay [4] is described as follows: NCI Yeast Anticancer Drug Screen. Data for the cln2 rad14 strain (AID 165).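 Note: 0% = growth equal to vehicle treated cultures.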 The note with it: S. cerevisiae cln2 rad14 strain, stronger effect = higher value. In outline:
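Yeast strain cln2 rad14, bearing defects in cell cycle control and DNA repair, serves as the test system; values reflect growth inhibition compared with vehicle.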

Assay [5] in a line: NCI Yeast Anticancer Drug Screen. Data for the bub3 strain (AID 167). The note with it: S. cerevisiae bub3 mutant strain, stronger effect = higher value. In outline: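 Yeast carrying a defined mutation is treated with each compound, and growth is compared with that of vehicle-exposed cells to give inhibition.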
Assay [6] in a line: NCI Yeast Anticancer Drug Screen. Data for the mlh1 rad18 strain (AID 175). The settings on record: S. cerevisiae mlh1 rad18 strain growth inhibition, stronger effect = higher value. In outline: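 Steps: expose repair-defective yeast to compound; measure growth; express inhibition against vehicle-treated controls.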
Where [7] appears, read: at 5.0 µM (retest, dose inferred, filed as 0.5).
The mark [8] stands for this setting: at 50.0 µM (retest, dose inferred, filed as 5.0).

About 79,000 compounds went through this panel and 15% of them were active in at least one assay; those are over-represented in the sample as a whole. Unmarked numbers belong to inactive results. Active and inactive are the calls of the source. Cut-off read from the data, not from the text of the source: active = growth inhibition above about 70%; inactive = the rest.

In the case of `CC(NC(=O)OCc1ccccc1)C(=O)NNc1ccccc1Cl` (stereo not drawn), the growth inhibition was 88% (active) in assay [1] (setting [7]); 96% (active) in assay [1] (setting [8]); 97.5% (active) in assay [1] (at 50.0 µM); 9% in assay [2] (setting [7]); 99% (active) in assay [2] (setting [8]); 96.8% (active) in assay [2] (at 50.0 µM). Besides, the growth inhibition in assay [3] (setting [7]) is 49%; in assay [3] (setting [8]), 99% (active); in assay [3] (at 50.0 µM), 91.4% (active); in assay [4] (setting [7]), 29%; in assay [4] (setting [8]) it was 68%; in assay [4] (at 50.0 µM) it was 98.2% (active). Also, the growth inhibition is 73% (active) in assay [5] (setting [7]); 42% in assay [5] (setting [8]); 97.5% (active) in assay [5] (at 50.0 µM); 96% (active) in assay [6] (setting [7]); 99% (active) in assay [6] (setting [8]); 97.5% (active) in assay [6] (at 50.0 µM).

Turning to `Cc1csc2c1C(=O)c1ccsc1C2=O`, the growth inhibition in assay [1] (setting [7]) was 54%; in assay [1] (setting [8]) it was 97% (active); in assay [1] (at 50.0 µM) it was 88.8% (active); in assay [2] (setting [7]) it was 50%; in assay [2] (setting [8]), 99% (active); in assay [2] (at 50.0 µM), 91.5% (active). Also, the growth inhibition in assay [3] (setting [7]) is 72% (active); in assay [3] (setting [8]), 99% (active); in assay [3] (at 50.0 µM), 92.2% (active); in assay [4] (setting [7]), 31%; in assay [4] (setting [8]) it was 98% (active); in assay [4] (at 50.0 µM), 90.8% (active). The growth inhibition was 86% (active) in assay [5] (setting [7]); 98% (active) in assay [5] (setting [8]); 91.5% (active) in assay [5] (at 50.0 µM); 65% in assay [6] (setting [7]); 99% (active) in assay [6] (setting [8]); 91.1% (active) in assay [6] (at 50.0 µM).

`CCCCC(CC)COC(=O)c1cc2ccccc2oc1=O` (stereo not drawn): the growth inhibition in assay [1] (setting [7]) was 3%; in assay [1] (setting [8]) it was 7%; in assay [1] (at 50.0 µM), 70.8% (active); in assay [2] (setting [7]), 1%; in assay [2] (setting [8]) it was 13%; in assay [2] (at 50.0 µM), 61.8%. For the same compound, the growth inhibition was 3% in assay [3] (setting [7]); 21% in assay [3] (setting [8]); 68.5% in assay [3] (at 50.0 µM); 5% in assay [4] (setting [7]); 4% in assay [4] (setting [8]); 49.5% in assay [4] (at 50.0 µM). For the same compound, the growth inhibition in assay [5] (setting [7]) was 11%; in assay [5] (setting [8]) it was 35%; in assay [5] (at 50.0 µM) it was 79.6% (active); in assay [6] (setting [7]) it was 3%; in assay [6] (setting [8]), 19%; in assay [6] (at 50.0 µM), 67.8%.

`O=c1c2ccccc2sc2c(CO)ccc(NCCN3CCCCC3)c12`: the growth inhibition in assay [1] (setting [7]) was -5%; in assay [1] (setting [8]), 45%; in assay [1] (at 50.0 µM), 71.2% (active); in assay [2] (setting [7]), 6%; in assay [2] (setting [8]), -21%; in assay [2] (at 50.0 µM), 23.6%. For the same compound, the growth inhibition in assay [3] (setting [7]) was -9%; in assay [3] (setting [8]), 35%; in assay [3] (at 50.0 µM) it was 34.5%; in assay [4] (setting [7]), -21%; in assay [4] (setting [8]), 13%; in assay [4] (at 50.0 µM), 24.5%. For the same compound, the growth inhibition in assay [5] (setting [7]) was 12%; in assay [5] (setting [8]), 13%; in assay [5] (at 50.0 µM), 25.4%; in assay [6] (setting [7]) it was 2%; in assay [6] (setting [8]), 40%; in assay [6] (at 50.0 µM), 40.1%.

`COc1ccc2c(c1)[n+]([O-])c(-c1ccc(Cl)c(Cl)c1)c(N)[n+]2[O-]`: the growth inhibition in assay [1] (setting [7]) is 23%; in assay [1] (setting [8]), 98% (active); in assay [1] (at 50.0 µM) it was 99.5% (active); in assay [2] (setting [7]), 26%; in assay [2] (setting [8]) it was 99% (active); in assay [2] (at 50.0 µM), 99.5% (active). The growth inhibition in assay [3] (setting [7]) was 29%; in assay [3] (setting [8]), 99% (active); in assay [3] (at 50.0 µM), 99.7% (active); in assay [4] (setting [7]), 38%; in assay [4] (setting [8]) it was 98% (active); in assay [4] (at 50.0 µM), 99.3% (active). Moreover, the growth inhibition is 76% (active) in assay [5] (setting [7]); 99% (active) in assay [5] (setting [8]); 99.6% (active) in assay [5] (at 50.0 µM); 71% (active) in assay [6] (setting [7]); 99% (active) in assay [6] (setting [8]); 99.4% (active) in assay [6] (at 50.0 µM).

In the case of `Oc1ccc2cc(Br)ccc2c1`, the growth inhibition in assay [1] (setting [7]) was 8%; in assay [1] (setting [8]), 98% (active); in assay [1] (at 50.0 µM), 54.1%; in assay [2] (setting [7]), 0%; in assay [2] (setting [8]) it was 99% (active); in assay [2] (at 50.0 µM), 99% (active). In addition, the growth inhibition in assay [3] (setting [7]) is 2%; in assay [3] (setting [8]), 97% (active); in assay [3] (at 50.0 µM) it was 45.1%; in assay [4] (setting [7]), -2%; in assay [4] (setting [8]), 98% (active); in assay [4] (at 50.0 µM) it was 56.4%. Moreover, the growth inhibition was 4% in assay [5] (setting [7]); 99% (active) in assay [5] (setting [8]); 99% (active) in assay [5] (at 50.0 µM); 3% in assay [6] (setting [7]); 99% (active) in assay [6] (setting [8]); 98.8% (active) in assay [6] (at 50.0 µM).

The record behind these values is PubChem BioAssay (NCI).
